In PubChem BioAssay:
Records with an inconclusive call do not appear. The source made the active and inactive calls.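 How the source made its calls, unless noted: active means normalized viability below 100% at a tested concentration; inactive means the rest.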

How the values were obtained:
[1] = viability loss in pontine glioma line – cell-based, SU-DIPG-XVII, MIPE5.0, CellTiter-Glo, qHTS, dose response (AID 1347060; cut-off not given, nearly all actives have AC50 up to about 26 µM;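 on AC50: cells exposed to compound for 48 hours before viability readout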); details: CellTiter-Glo ATP luminescence
[2] = viability loss in pontine glioma line – cell-based, SU-DIPG-XIII, MIPE4.0, CellTiter-Glo, qHTS, dose response (AID 1347061; cut-off not given, nearly all actives have AC50 up to about 37 µM;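 further: cells exposed to compound for 48 hours before readout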); details: CellTiter-Glo ATP luminescence
[3] = viability loss in pontine glioma line – cell-based, SU-DIPG-IV, MIPE4.0, CellTiter-Glo, qHTS, dose response (AID 1347063; cut-off not given, nearly all actives have AC50 up to about 30 µM;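 further: compound exposure lasted 48 hours before the viability readout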); details: CellTiter-Glo ATP luminescence
[4] = viability loss in pontine glioma line – cell-based, SU-DIPG-XIII, MIPE5.0, CellTiter-Glo, qHTS, dose response (AID 1347064; cut-off not given, nearly all actives have AC50 up to about 23 µM;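 on AC50: cells exposed to compound for 48 hours before the viability read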); details: CellTiter-Glo ATP luminescence
[5] = viability loss in pontine glioma line – cell-based, SU-DIPG-XXV, MIPE5.0, CellTiter-Glo, qHTS, dose response (AID 1347065; cut-off not given, nearly all actives have AC50 up to about 26 µM;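 further: cells exposed to compound for 48 hours before ATP readout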); details: CellTiter-Glo ATP luminescence
[6] = JHH-DIPG-1 glioma cell viability, MIPE5.0 library, CellTiter-Glo luminescence, qHTS (AID 1347067; cut-off not given, nearly all actives have AC50 up to about 26 µM;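 further: cells exposed to compound for 48 hours before readout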); details: JHH-DIPG-1 glioma viability, CellTiter-Glo ATP luminescence
[7] = growth inhibition of DIPG cells – cell-based, MIPE5.0 library, qHTS (AID 1347068; cut-off not given, nearly all actives have IC50 up to about 30 µM;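 on IC50: cells exposed to compound for 48 hours before viability readout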); details: SU-DIPG-XXV viability
[8] = viability loss in pontine glioma line – cell-based, JHH-DIPG-1, MIPE4.0, CellTiter-Glo, qHTS, dose response (AID 1347062; cut-off not given, nearly all actives have AC50 up to about 27 µM;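 on AC50: cells exposed to compound for two days before readout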); details: JHH-DIPG-1 viability, CellTiter-Glo ATP luminescence
[9] = growth inhibition of DIPG cells – cell-based, MIPE4.0 library, CellTiter-Glo luminescence, qHTS (AID 1347066; cut-off not given, nearly all actives have AC50 up to about 30 µM;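 further: cells exposed to compound for 48 hours before readout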); details: SU-DIPG-VI viability, CellTiter-Glo ATP luminescence
[10] = viability loss with induced miR-34 in A549 – imaging, A549 dox-inducible miR-34, nuclei and caspase counts, primary screen (AID 1347080;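 active means compounds whose cell count with miR-34 switched on is under 0.7 times the count with it off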); details: A549 miR-34 inducible, Hoechst nuclei count, 48 h
[11] = MELAS cybrid and Rieske KO viability enhancers – cell-based, MELAS cybrids, Rieske KO mouse fibroblasts, CellTiter-Glo, primary screen (AID 1508586;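 active means mean z-score across replicates of 1.96 or higher in either the MELAS or the Rieske mutant cell line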;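 further: z relative to plate mean and SD of compound and empty wells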); details: low glucose
[12] = compounds altering HSF1 focus formation in cells – imaging, Selleck Cancer Library (AID 1347162; in the data active means plate-normalised HSF1 focus index below about 0.46); details: human cells, HSF1 nuclear foci imaging, at 10 µM; SSMD: measured here: HSF1 foci SSMD mean; cell count: measured here: cell number; plate-normalised HSF1 focus index: stronger effect = lower value
[13] = drug combination growth inhibition, ovarian cancer – cell-based, oncology-focused library, rucaparib conditional, profiling panel (AID 1508598); details: patient-derived ovarian cancer cells, CellTiter-Glo viability, 144 h, stronger effect = lower value
[14] = stronger effect = lower value, cell number ratio, induced over uninduced
[15] = measured here: relative caspase fold change +Dox/-Dox
[16] = measured here: total cells with miR-34 induction, stronger effect = lower value
[17] = measured here: total cells without miR-34 induction
[18] = MELAS cybrid survival, CellTiter-Glo 48 h, stronger effect = higher value
[19] = Rieske KO mouse fibroblast survival, CellTiter-Glo 72 h

SMILES: CC(=O)Nc1ccc([C@H](C)C(=O)Nc2ncc(C(C)C)s2)cc1
- AC50 [1]: 0.934 µM (active)
- AC50 [2]: 4.69 µM (active)
- AC50 [3]: 2.64 µM (active)
- AC50 [4]: 2.95 µM (active)
- AC50 [5]: 1.86 µM (active)
- AC50 [6]: 3.32 µM (active)
- IC50 [7]: 2.95 µM (active)

SMILES: Cn1cnc2c(F)c(Nc3ccc(Br)cc3F)c(C(=O)NOCCO)cc21
- AC50 [1]: 3.72 µM (active)
- AC50 [2]: 4.18 µM (active)
- AC50 [8]: 6.62 µM (active)
- AC50 [5]: 5.25 µM (active)
- outcome [9]: inactive
- AC50 [6]: 0.833 µM (active)
- fold change [10, 14]: 0.958 (inactive)
- fold change [10, 15]: 0.664
- cell count [10, 16]: 4350
- cell count [10, 17]: 4540
- z-score [11, 18]: 0.0149 (inactive)
- z-score [11, 19]: -0.207

SMILES: CCNC(=O)[C@H]1O[C@@H](n2cnc3c(N)nc(NCCc4ccc(CCC(=O)O)cc4)nc32)[C@H](O)[C@@H]1O
- outcome [1]: inactive
- outcome [2]: inactive
- outcome [8]: inactive
- outcome [5]: inactive
- outcome [9]: inactive
- outcome [6]: inactive
- outcome [7]: inactive

SMILES: COc1cccc(OC)c1-c1cc(C(=O)NC2(C(=O)O)C3CC4CC(C3)CC2C4)nn1-c1ccnc2cc(Cl)ccc12 (centres undefined)
- AC50 [1]: 14.8 µM (active)
- outcome [2]: inactive
- outcome [8]: inactive
- AC50 [5]: 18.6 µM (active)
- outcome [9]: inactive
- outcome [7]: inactive

SMILES: O=C(O)CCC1CCC(c2cc(F)ccc2F)(S(=O)(=O)c2ccc(Cl)cc2)CC1 (centres undefined)
- outcome [1]: inactive
- AC50 [2]: 18.7 µM (active)
- AC50 [8]: 16.6 µM (active)
- outcome [4]: inactive
- AC50 [9]: 6.62 µM (active)
- outcome [6]: inactive
- fold change [10, 14]: 0.867 (inactive)
- fold change [10, 15]: 0.588
- cell count [10, 16]: 8810
- cell count [10, 17]: 10200
- SSMD [12]: 1.51
- cell count [12]: 7050
- plate-normalised HSF1 focus index [12]: 1.09 (inactive)
- z-score [11, 18]: -0.308 (inactive)
- z-score [11, 19]: 0.781
- viability ([13]; at 0.000305 µM, OCI-C5x cells, with rucaparib 10 µM, 100% = cells with rucaparib alone): 114% (inactive)
- viability ([13]; at 0.000305 µM, OCI-C5x cells, without rucaparib): 121% (inactive)
- viability ([13]; at 0.000305 µM, OCI-P5x cells, with rucaparib 20 µM, 100% = cells with rucaparib alone): 110% (inactive)
- viability ([13]; at 0.000305 µM, OCI-P5x cells, without rucaparib): 108% (inactive)
- viability ([13]; at 0.00122 µM, OCI-C5x cells, with rucaparib 10 µM, 100% = cells with rucaparib alone): 123% (inactive)
- viability ([13]; at 0.00122 µM, OCI-C5x cells, without rucaparib): 121% (inactive)
- viability ([13]; at 0.00122 µM, OCI-P5x cells, with rucaparib 20 µM, 100% = cells with rucaparib alone): 113% (inactive)
- viability ([13]; at 0.00122 µM, OCI-P5x cells, without rucaparib): 102% (inactive)
- viability ([13]; at 0.00488 µM, OCI-C5x cells, with rucaparib 10 µM, 100% = cells with rucaparib alone): 110% (inactive)
- viability ([13]; at 0.00488 µM, OCI-C5x cells, without rucaparib): 120% (inactive)
- viability ([13]; at 0.00488 µM, OCI-P5x cells, with rucaparib 20 µM, 100% = cells with rucaparib alone): 107% (inactive)
- viability ([13]; at 0.00488 µM, OCI-P5x cells, without rucaparib): 105% (inactive)
- viability ([13]; at 0.0195 µM, OCI-C5x cells, with rucaparib 10 µM, 100% = cells with rucaparib alone): 115% (inactive)
- viability ([13]; at 0.0195 µM, OCI-C5x cells, without rucaparib): 104% (inactive)
- viability ([13]; at 0.0195 µM, OCI-P5x cells, with rucaparib 20 µM, 100% = cells with rucaparib alone): 104% (inactive)
- viability ([13]; at 0.0195 µM, OCI-P5x cells, without rucaparib): 104% (inactive)
- viability ([13]; at 0.0781 µM, OCI-C5x cells, with rucaparib 10 µM, 100% = cells with rucaparib alone): 108% (inactive)
- viability ([13]; at 0.0781 µM, OCI-C5x cells, without rucaparib): 112% (inactive)
- viability ([13]; at 0.0781 µM, OCI-P5x cells, with rucaparib 20 µM, 100% = cells with rucaparib alone): 102% (inactive)
- viability ([13]; at 0.0781 µM, OCI-P5x cells, without rucaparib): 93.6% (active)
- viability ([13]; at 0.313 µM, OCI-C5x cells, with rucaparib 10 µM, 100% = cells with rucaparib alone): 113% (inactive)
- viability ([13]; at 0.313 µM, OCI-C5x cells, without rucaparib): 113% (inactive)
- viability ([13]; at 0.313 µM, OCI-P5x cells, with rucaparib 20 µM, 100% = cells with rucaparib alone): 99.9% (active)
- viability ([13]; at 0.313 µM, OCI-P5x cells, without rucaparib): 89.3% (active)
- viability ([13]; at 1.25 µM, OCI-C5x cells, with rucaparib 10 µM, 100% = cells with rucaparib alone): 113% (inactive)
- viability ([13]; at 1.25 µM, OCI-C5x cells, without rucaparib): 109% (inactive)
- viability ([13]; at 1.25 µM, OCI-P5x cells, with rucaparib 20 µM, 100% = cells with rucaparib alone): 94.5% (active)
- viability ([13]; at 1.25 µM, OCI-P5x cells, without rucaparib): 87.7% (active)
- viability ([13]; at 5 µM, OCI-C5x cells, with rucaparib 10 µM, 100% = cells with rucaparib alone): 114% (inactive)
- viability ([13]; at 5 µM, OCI-C5x cells, without rucaparib): 107% (inactive)
- viability ([13]; at 5 µM, OCI-P5x cells, with rucaparib 20 µM, 100% = cells with rucaparib alone): 84.8% (active)
- viability ([13]; at 5 µM, OCI-P5x cells, without rucaparib): 76.9% (active)
